In PubChem BioAssay (NCI):
Compounds without any hit were thinned out: in the full panel of roughly 79,000, 15% have a hit. Unmarked numbers belong to inactive results. Active and inactive are the calls of the source. Rule as the data show it: active = growth inhibition above about 70%; inactive = the rest.

How the values were obtained:
[1] = NCI Yeast Anticancer Drug Screen. Data for the rad50 strain (AID 155);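 also: 0% = growth of vehicle-only cultures of the same strain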; conditions: S. cerevisiae rad50 strain growth inhibition; at 50.0 µM; stronger effect = higher value
Outline: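 A DNA repair-deficient yeast mutant serves as the test organism; compound-induced growth inhibition is calculated against vehicle-treated cells.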

[2] = NCI Yeast Anticancer Drug Screen. Data for the mec2-1 strain (AID 157); conditions: S. cerevisiae mec2-1 strain, at 50.0 µM, stronger effect = higher value
Outline: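 Compounds were applied to mec2-1 yeast cells. Their growth was then compared with that of vehicle-treated cultures to give growth inhibition.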

[3] = NCI Yeast Anticancer Drug Screen. Data for the sgs1 mgt1 strain (AID 161);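 also: 0% = growth of cultures given vehicle only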; conditions: S. cerevisiae sgs1 mgt1 strain, at 50.0 µM, stronger effect = higher value
Outline: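 Percent growth inhibition was derived by comparing compound-exposed mutant yeast with vehicle-exposed cultures. The strain carries alterations in DNA damage repair.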

[4] = NCI Yeast Anticancer Drug Screen. Data for the cln2 rad14 strain (AID 165);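 also: 0% = growth equal to vehicle treated cultures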; conditions: S. cerevisiae cln2 rad14 strain, at 50.0 µM, stronger effect = higher value
Outline: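 Strain: cln2 rad14 yeast, altered in cell cycle control and DNA damage repair. Read-out: growth inhibition vs vehicle.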

[5] = NCI Yeast Anticancer Drug Screen. Data for the bub3 strain (AID 167); conditions: S. cerevisiae bub3 mutant strain, at 50.0 µM, stronger effect = higher value
Outline: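 Inhibition values come from growth of compound-treated mutant yeast normalised to vehicle-treated controls.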

[6] = NCI Yeast Anticancer Drug Screen. Data for the mlh1 rad18 strain (AID 175); conditions: S. cerevisiae mlh1 rad18 strain growth inhibition; at 50.0 µM; stronger effect = higher value
Outline: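 A repair-deficient yeast strain is exposed to test compound, and growth is scored relative to vehicle-treated controls.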

| SMILES | growth inhibition [1] | growth inhibition [2] | growth inhibition [3] | growth inhibition [4] | growth inhibition [5] | growth inhibition [6] |
| --- | --- | --- | --- | --- | --- | --- |
| C=CCn1c(=S)sc2ccccc21 | 14.8% | 13.3% | 12.8% | 17.7% | -7.65% | -1.95% |
| CC(C)(O)C12CC3CC(CC(C3)C1)C2 | 18.4% | -6.15% | 8.35% | -38.2% | 5.25% | 0.2% |
| COc1cc(CC2COC(=O)C2Cc2ccc(O)c(OC)c2)ccc1O (stereo unspecified) | -4.85% | 12.1% | 0.35% | -15.8% | 22.4% | 6.4% |
| Cc1ccc(S(=O)(=O)NNC(=O)c2cccnc2)cc1 | -11.4% | 18.7% | 1.35% | -27.8% | -5.75% | 4.8% |
| C/C=C(\CC)C(C#N)O[Si](C)(C)C (stereo unspecified) | 13.2% | 4.4% | 1.45% | 6.5% | 10% | -24.6% |
| C=C1C(=O)O[C@H]2/C=C(/C)C3=CC(=O)[C@@](C)(C[C@@H](OC(=O)/C(C)=C\C)C12)O3 (stereo partly specified) | 73.5% (active) | 80.8% (active) | 81.2% (active) | 64.8% | 77.9% (active) | 75.8% (active) |
| N#CC(NCc1ccccc1)c1ccccc1 (stereo unspecified) | 67.7% | 43% | 14.3% | -17.1% | 22.2% | 19.8% |
| Cc1c(O)c(=O)ccn1C1OC(CO)C(O)C1O (stereo unspecified) | 16.5% | 22.9% | 25.5% | -2.9% | 15.8% | 26% |
| O=C(O)c1cc2cc(O)ccc2[nH]1 | 2.6% | 3.6% | 20.9% | 3% | 10.4% | -5.25% |
| Cc1cc(Cl)cc(C(=O)O)c1O | 5.7% | -9.25% | 0.1% | -12.7% | -8.05% | -8% |
| COc1cccc(-c2nc(-c3cnccn3)n(C3OC(CO)C(O)C3O)n2)c1 (stereo unspecified) | -16.4% | -22.4% | -12.8% | 11.6% | -45% | -22.6% |
| O=c1ccnc2c1ccc1[nH]cccc12 | 1.35% | 6.25% | -13.9% | 1% | 8.6% | 13.3% |
| COc1cc([C@@H]2c3cc4c(cc3[C@@H](Nc3ccccc3C(=O)c3ccccc3)[C@H]3COC(=O)[C@H]23)OCO4)cc(OC)c1OC | 9.35% | 9.95% | -18.5% | 13.2% | 1.05% | -34.5% |
| COc1ccc(/C=N/NC(=O)c2ccc(N)cc2)cc1 | -1.65% | 3% | 14.4% | -15.9% | 22.4% | 8.75% |
| Cn1c(CBr)nc2c1C(=O)c1nc[nH]c(=O)c1C2=O | 32% | 0.55% | 37.6% | 11.8% | 3.4% | 31.6% |
| CC(=O)OCC1OC(OC(C)=O)C(NC(=O)C[NH-])C(OC(C)=O)C1OC(C)=O.CC(=O)OCC1OC(OC(C)=O)C(NC(=O)C[NH-])C(OC(C)=O)C1OC(C)=O.[Cl][Pt+2][Cl] (stereo unspecified) | -2.75% | -19.4% | -5.85% | -42.9% | 1.7% | 21.9% |
| COC(=O)CCC1CCCC(CCC(=O)OC)C1=O (stereo unspecified) | -4.9% | 4.55% | -17.6% | -6.1% | -1.1% | -3.3% |
| Cc1cc(Cl)ccc1Nc1nc2c(s1)C(=O)c1ccccc1C2=O | 90.8% (active) | 84.9% (active) | 85.6% (active) | 86.5% (active) | 87.6% (active) | 91.4% (active) |
| Cc1ccccc1C(=O)Oc1ccccc1Cl | 12% | 17.7% | -6.2% | 4.25% | 13.2% | 11.3% |
| CN(C)n1c(O)c(N=O)sc1=S | -30.9% | -6.25% | -7.65% | -25.7% | -10.1% | 5.55% |
| NNC(=O)c1ccc(OCc2nc3ccccc3[nH]2)cc1 | -14.8% | -31.9% | 1.2% | 5.1% | -87.2% | -18.7% |

| SMILES | growth inhibition [1] | growth inhibition [2] | growth inhibition [3] | growth inhibition [4] | growth inhibition [5] | growth inhibition [6] |
| --- | --- | --- | --- | --- | --- | --- |
| COc1cc(/C=N/N2CC(=O)N(c3ccccc3)CC2=O)cc(OC)c1 | -469% | 18.1% | 23.7% | 7.1% | 10.8% | 13.1% |
| CN(CCC(=O)c1ccc2ccccc2c1)Cc1ccccc1 | 16.4% | 3% | 27.4% | -1.45% | 8% | 20.7% |
| CCOc1ccccc1NC(=O)C1=C(C)NC(C)=C(C(=O)Nc2ccccc2OCC)C1c1ccc(NC(C)=O)cc1 | -30.1% | -10.8% | -15.4% | -5.9% | -22.2% | 11.7% |
| COc1ccc(C(OC2OC(n3cnc4c(=S)nc(N)[nH]c43)CC2OC(C)=O)(c2ccccc2)c2ccc(OC)cc2)cc1 (stereo unspecified) | 17.9% | 21.9% | 11.2% | -54.4% | 23.4% | 24.4% |
| O=[N+]([O-])c1ccc(CCCn2cnc3c(Cl)ncnc32)c([N+](=O)[O-])c1 | 15% | 0.95% | 7.95% | -1.45% | 1.2% | -10.6% |
| COC(=O)c1cc(-c2ccncc2)[nH]c(=O)c1C#N | -5.05% | -32.1% | -33.9% | -18.1% | -15.2% | -19.9% |
| CC(C)=CCC(OC(=O)C=C(C)C)c1cc(O)c2c(O)ccc(O)c2c1O.[Mn] (stereo unspecified) | 36.1% | 47.2% | 25.4% | 54.1% | 46% | 87.3% (active) |
| CN=C1NC(C)(C)C2CCC(C)(CC2)S1 | 8.35% | 14.9% | -4.3% | -71.3% | 2.85% | 14.7% |
| O=C(Nc1ccc(Cl)cc1)c1ccc(Cl)c(Cl)c1 | -1.6% | 14.8% | 7.1% | -8.6% | 11.8% | -9.6% |
| c1ccc2c(c1)c1c(n2CCOCCN2CCCCC2)CCCC1 | 33.9% | 19.9% | 29.3% | 28.1% | 28.4% | 19.8% |
| Cc1ccccc1NC(=O)C(=O)C(C#N)c1ccc(Cl)cc1Cl (stereo unspecified) | -19.3% | 6% | 24.8% | -19.6% | 7.3% | 19.9% |
| CN1Cc2cc3c(cc2-c2ccccc21)OCO3 | -23.7% | -35.7% | -44.9% | 6.4% | -36.5% | -35.6% |
| CSc1ccc2c(c1)Cc1cc(N)ccc1-2 | 3.9% | 10.6% | 12.1% | 3.4% | -26.7% | 10.8% |
| CC(=O)NC1=CC(=O)c2cc(C)cc(O)c2C1=O | 23.3% | 21.9% | 20.1% | 16.2% | 28.1% | -14.6% |
| Cc1cccc(S(=O)(=O)c2ccccc2)c1 | 22.9% | 34.1% | -15.7% | 13.1% | 4.35% | 18.6% |
| CC(C)=CCc1c(C)c(O)c(C)c(C)c1O | 7.15% | 1.25% | 9.6% | -71.9% | -11.4% | 8.05% |
| CC(=O)CCC(=O)OCc1ccccc1 | 35.1% | 7.75% | 1.3% | 10.3% | -3% | 4.2% |
| Cc1cc2c(C)nn(Cc3ccccc3)c2c(C(=O)O)c1C | 10.6% | 7.05% | 1.15% | 2.95% | 9.95% | 26.8% |
| CN(CC(=O)O)C(=N)N | -8.3% | -11.8% | -19.9% | -2.75% | -24.6% | -9.2% |
| Cc1ccc(C)c(NC(=O)/C=N/O)c1 | 1% | -5.95% | 18.5% | 12.4% | 2.3% | 1% |
